Source: PubChem BioAssay (EPA / NIEHS)
“And” between values parts separate entries of the source, which are not always exact repeats. Equal entries are not always repeated. Where a structure was tested more than once in an assay, its records may differ in their call. The source made the active and inactive calls. The calls were made as follows: active = hit-call score of the fitted dose curve at least 0.9, where 1 is the maximum; inactive = score below 0.9.

Experiments:
[1] = read-out: Tissue Factor, F3 (gene 2152); test: BSK_CASM3C_TissueFactor: BioMAP Diversity Plus: CASM3C Assay for Tissue Factor Biomarker Activity (AID 2283052); details: primary human coronary artery smooth muscle cells; actives raise or lower the signal;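 also: cell surface tissue factor protein level read by ELISA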
[2] = read-out: Urokinase-type plasminogen activator receptor (uPAR), PLAUR (gene 5329); test: BSK_CASM3C_uPAR: BioMAP Diversity Plus: CASM3C Assay for Urokinase-type plasminogen activator receptor (uPAR) Biomarker Activity (AID 2283054); details: primary human coronary artery smooth muscle cells; actives raise or lower the signal;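 also: cell-surface uPAR protein level quantified by ELISA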
[3] = read-out: Vascular cell adhesion molecule 1 (VCAM1), VCAM1 (gene 7412); test: BSK_CASM3C_VCAM1: BioMAP Diversity Plus: CASM3C Assay for Vascular cell adhesion molecule 1 (VCAM1) Biomarker Activity (AID 2283055); details: primary human coronary artery smooth muscle cells; actives raise or lower the signal;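 also: VCAM-1 protein level quantified by ELISA on the cells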
[4] = read-out: Collagen III, COL3A1 (gene 1281); test: BSK_hDFCGF_CollagenIII: BioMAP Diversity Plus: hDFCGF Assay for Collagen III Biomarker Activity (AID 2283056); details: primary human foreskin fibroblasts; actives raise or lower the signal
In short: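 Human foreskin primary fibroblasts were exposed to test chemicals for 24 h, after which collagen III was quantified by ELISA. Activity was fitted bidirectionally against DMSO as negative control and baseline.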

[5] = read-out: Epidermal growth factor receptor (EGFR), EGFR (gene 1956); test: BSK_hDFCGF_EGFR: BioMAP Diversity Plus: hDFCGF Assay for Epidermal growth factor receptor (EGFR) Biomarker Activity (AID 2283057); details: primary human foreskin fibroblasts; actives raise or lower the signal
In short: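 hDFCGF system, primary human foreskin fibroblasts; compound 24 h; EGFR measured by ELISA; DMSO = negative control/baseline; bidirectional fitting.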

[6] = read-out: Interleukin-8 (IL8), CXCL8 (gene 3576); test: BSK_hDFCGF_IL8: BioMAP Diversity Plus: hDFCGF Assay for Interleukin-8 (IL8) Biomarker Activity (AID 2283058); details: primary human foreskin fibroblasts; actives raise or lower the signal
In short: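 hDFCGF human dermal fibroblasts; 24 h chemical exposure; IL-8 by ELISA; bidirectional curve fit vs DMSO baseline; gain or loss of signal scored.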

[7] = read-out: Macrophage colony-stimulating factor (MCSF), CSF1 (gene 1435); test: BSK_hDFCGF_MCSF: BioMAP Diversity Plus: hDFCGF Assay for Macrophage colony-stimulating factor (MCSF) Biomarker Activity (AID 2283060); details: primary human foreskin fibroblasts; actives raise or lower the signal
In short: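 Human foreskin primary fibroblasts were treated with test chemical for 24 h, and M-CSF was then measured by ELISA. Data were fitted bidirectionally against DMSO as the negative control and activity baseline.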

[8] = BSK_hDFCGF_SRB: Viability Assessment in the BioMAP Diversity Plus: hDFCGF Assay (AID 2283061); details: primary human foreskin fibroblasts;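 also: cells exposed to compound for 24 h before the read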
In short: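 Human foreskin primary fibroblasts were treated with compound and assessed 24 h after dosing. Total protein was measured by sulforhodamine B staining (0.1% SRB after 10% TCA fixation, 560 nm read) as a cytotoxicity marker, with bidirectional fitting against DMSO baseline.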

[9] = read-out: Interferon-gamma inducible Protein 10 (IP10), CXCL10 (gene 3627); test: BSK_hDFCGF_IP10: BioMAP Diversity Plus: hDFCGF Assay for Interferon-gamma inducible Protein 10 (IP10) Biomarker Activity (AID 2283053); details: primary human foreskin fibroblasts; actives raise or lower the signal
In short: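 Primary foreskin fibroblasts, human; 24 h compound exposure; IP-10 by ELISA; bidirectional fit vs DMSO.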

[10] = BSK_hDFCGF_Proliferation: Cell Proliferation Assessment in the BioMAP Diversity Plus: hDFCGF Assay (AID 2283059); details: primary human foreskin fibroblasts;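 also: curves fitted for both rise and fall of signal versus DMSO baseline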
In short: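 This proliferation readout used SRB total-protein staining of human foreskin fibroblasts […], normalized to DMSO with bidirectional curve fitting.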

SMILES: CCC(C)c1ccccc1O (stereo not given)
- outcome [1]: inactive
- outcome [2]: inactive
- outcome [3]: inactive
- outcome [4]: inactive
- outcome [5]: inactive
- outcome [6]: inactive
- outcome [7]: inactive
- outcome [8]: inactive

SMILES: O=C(CCCN1CCC(O)(c2ccc(Cl)cc2)CC1)c1ccc(F)cc1
- outcome [1]: inactive
- outcome [9]: inactive
- outcome [2]: inactive
- outcome [3]: inactive
- outcome [4]: inactive
- outcome [5]: inactive
- outcome [6]: inactive
- AC50 [10]: 4.55 µM (active)
- outcome [7]: inactive
- outcome [8]: inactive

SMILES: Clc1ccc(Nc2nnc(Cc3ccncc3)c3ccccc23)cc1
- AC50 [1]: 8.4 µM (active)
- outcome [2]: inactive
- outcome [3]: inactive
- outcome [4]: inactive
- outcome [6]: inactive
- outcome [7]: inactive
- outcome [8]: inactive

SMILES: NC(=NCCCCCCN=C(N)/N=C(\N)Nc1ccc(Cl)cc1)/N=C(\N)Nc1ccc(Cl)cc1
- AC50 [1]: 2.1 µM (active)
- AC50 [2]: 4.86 µM (active)
- AC50 [3]: 9.65 µM (active)
- outcome [6]: inactive
- AC50 [7]: 4.84 µM (active)
- AC50 [8]: 4.77 µM (active)

SMILES: O=C(O)C(F)(F)OC(F)(F)C(F)(F)OC(F)(F)C(F)(F)OC(F)(F)C(F)(F)C(F)(F)C(F)(F)F
- outcome [1]: inactive
- outcome [2]: inactive
- AC50 [3]: 24.8 µM (active) and 30 µM (active)
- outcome [5]: inactive
- AC50 [6]: 21.9 µM (active) and 21.2 µM (active)
- AC50 [7]: 11.6 µM (active) and 10.5 µM (active)
- AC50 [8]: 8.7 µM (active) and 8.8 µM (active)

SMILES: OCCN1CN(CCO)CN(CCO)C1
- outcome [1]: inactive
- outcome [2]: inactive
- AC50 [3]: 32.8 µM (active)
- outcome [5]: inactive
- outcome [6]: inactive
- AC50 [10]: 25.8 µM (active)
- AC50 [7]: 20 µM (active)
- outcome [8]: inactive

SMILES: COC1=CC(=O)C[C@@H](C)[C@]12Oc1c(Cl)c(OC)cc(OC)c1C2=O
- AC50 [1]: 2.12 µM (active)
- outcome [2]: inactive
- outcome [3]: inactive
- outcome [5]: inactive
- outcome [6]: inactive
- outcome [7]: inactive
- outcome [8]: inactive

SMILES: C=CC(C)(CCC=C(C)C)OC(C)=O (stereo not given)
- outcome [1]: inactive
- AC50 [2]: 20 µM (active)
- AC50 [3]: 34.6 µM (active)
- outcome [5]: inactive
- outcome [6]: inactive
- outcome [7]: inactive
- AC50 [8]: 36.1 µM (active)

SMILES: CS(=O)(=O)c1ccc([C@@H](CC2CCCC2)C(=O)Nc2cnccn2)cc1Cl
- outcome [1]: inactive
- AC50 [2]: 26.3 µM (active)
- outcome [3]: inactive
- outcome [5]: inactive
- outcome [6]: inactive
- outcome [7]: inactive
- outcome [8]: inactive

SMILES: O=C(O)CCC(F)(F)C(F)(F)C(F)(F)C(F)(F)C(F)(F)F
- outcome [1]: inactive
- outcome [2]: inactive
- outcome [3]: inactive
- outcome [5]: inactive
- outcome [6]: inactive
- AC50 [7]: 0.22 µM (active)
- outcome [7]: inactive
- outcome [8]: inactive

SMILES: O=C1c2ccc(O)c(O)c2C(=O)c2c(O)ccc(O)c21
- outcome [1]: inactive
- AC50 [2]: 0.0224 µM (active)
- outcome [3]: inactive
- outcome [5]: inactive
- outcome [6]: inactive
- outcome [7]: inactive
- outcome [8]: inactive

SMILES: Cc1ccc(C(=O)c2ccccc2)cc1
- outcome [1]: inactive
- outcome [2]: inactive
- outcome [3]: inactive
- outcome [5]: inactive
- outcome [6]: inactive
- AC50 [7]: 29.3 µM (active)
- outcome [8]: inactive

SMILES: CCCCCCCCCCCCCCCCCC[N+](C)(C)Cc1ccccc1
- AC50 [1]: 0.296 µM (active)
- AC50 [2]: 2.77 µM (active)
- AC50 [3]: 10 µM (active)
- outcome [5]: inactive
- AC50 [6]: 2.52 µM (active)
- AC50 [7]: 0.721 µM (active)
- AC50 [8]: 0.556 µM (active)

SMILES: Cc1cccc2c1ccc1ccccc12
- outcome [1]: inactive
- outcome [2]: inactive
- outcome [3]: inactive
- outcome [5]: inactive
- outcome [6]: inactive
- outcome [10]: inactive
- outcome [7]: inactive
- outcome [8]: inactive

SMILES: N=C(N)c1ccc(OCCCCCOc2ccc(C(=N)N)cc2)cc1
- outcome [1]: inactive
- outcome [3]: inactive
- AC50 [5]: 29.1 µM (active)
- AC50 [6]: 20.9 µM (active)
- AC50 [7]: 20.6 µM (active)
- AC50 [8]: 25.8 µM (active)

SMILES: CC[N+](CC)(CC)Cc1ccccc1
- outcome [1]: inactive
- outcome [2]: inactive
- outcome [3]: inactive
- outcome [5]: inactive
- outcome [6]: inactive
- outcome [10]: inactive
- outcome [7]: inactive
- outcome [8]: inactive

SMILES: CC(C)(C)c1ccc(O)c(O)c1
- outcome [1]: inactive
- outcome [2]: inactive
- AC50 [3]: 4.99 µM (active)
- outcome [5]: inactive
- outcome [6]: inactive
- AC50 [7]: 31.1 µM (active)
- AC50 [8]: 31.8 µM (active)

SMILES: OCC(CO)(CBr)CBr
- outcome [1]: inactive
- outcome [2]: inactive
- outcome [3]: inactive
- outcome [5]: inactive
- outcome [6]: inactive
- outcome [7]: inactive
- outcome [8]: inactive

SMILES: O=C1OC2(c3ccccc31)c1cc(I)c(O)c(I)c1Oc1c2cc(I)c(O)c1I
- outcome [1]: inactive
- outcome [2]: inactive
- outcome [3]: inactive
- AC50 [5]: 1.88 µM (active)
- outcome [6]: inactive
- AC50 [7]: 4.57 µM (active)
- outcome [8]: inactive

SMILES: C[C@]12CC[C@@H]3c4ccc(O)cc4CC[C@H]3[C@@H]1C[C@@H](O)[C@@H]2O
- outcome [1]: inactive
- outcome [2]: inactive
- outcome [3]: inactive
- outcome [5]: inactive
- outcome [6]: inactive
- outcome [7]: inactive
- outcome [8]: inactive

SMILES: CCCCC=O
- outcome [1]: inactive
- outcome [2]: inactive
- outcome [3]: inactive
- outcome [5]: inactive
- outcome [6]: inactive
- outcome [7]: inactive
- outcome [8]: inactive

SMILES: O=C(O)CCC(F)(F)C(F)(F)C(F)(F)C(F)(F)C(F)(F)C(F)(F)F
- outcome [1]: inactive
- outcome [2]: inactive
- outcome [3]: inactive
- outcome [5]: inactive
- outcome [6]: inactive
- outcome [7]: inactive
- outcome [8]: inactive

SMILES: CCCCC(CC)C(=O)O (stereo not given)
- outcome [1]: inactive
- outcome [2]: inactive
- outcome [3]: inactive
- outcome [5]: inactive
- outcome [6]: inactive
- outcome [7]: inactive
- outcome [8]: inactive

SMILES: COCN(COC)c1nc(N(COC)COC)nc(N(COC)COC)n1
- outcome [1]: inactive
- outcome [2]: inactive
- outcome [3]: inactive
- outcome [5]: inactive
- outcome [6]: inactive
- outcome [7]: inactive
- outcome [8]: inactive

SMILES: O=C(c1ccccc1)c1ccccc1
- outcome [1]: inactive
- outcome [2]: inactive
- outcome [3]: inactive
- outcome [5]: inactive
- outcome [6]: inactive
- outcome [7]: inactive
- outcome [8]: inactive

SMILES: CCCCC(CC)C(=O)OCCOCCOCCOCCOC(=O)C(CC)CCCC (stereo not given)
- outcome [1]: inactive
- outcome [2]: inactive
- outcome [3]: inactive
- outcome [5]: inactive
- outcome [6]: inactive
- AC50 [7]: 20 µM (active)
- outcome [8]: inactive

SMILES: CCCCCc1ccc(O)cc1
- AC50 [1]: 12 µM (active)
- AC50 [2]: 14.4 µM (active)
- AC50 [3]: 13.1 µM (active)
- AC50 [5]: 29.9 µM (active)
- outcome [6]: inactive
- AC50 [7]: 25.5 µM (active)
- AC50 [8]: 28.9 µM (active)

SMILES: CN(C)c1ccc(C(=C2C=CC(=[N+](C)C)C=C2)c2ccccc2)cc1
- AC50 [1]: 0.0195 µM (active)
- AC50 [2]: 0.0461 µM (active)
- AC50 [3]: 0.554 µM (active)
- outcome [5]: inactive
- AC50 [6]: 2.67 µM (active)
- AC50 [10]: 0.0173 µM (active)
- AC50 [7]: 0.0319 µM (active)
- AC50 [8]: 0.0082 µM (active)

SMILES: CC1=NN(c2ccccc2)C(=O)C1
- outcome [1]: inactive
- outcome [2]: inactive
- outcome [3]: inactive
- outcome [5]: inactive
- outcome [6]: inactive
- outcome [10]: inactive
- outcome [7]: inactive
- outcome [8]: inactive

SMILES: CCCCCCCCCCCC
- outcome [1]: inactive
- outcome [2]: inactive
- outcome [3]: inactive
- outcome [5]: inactive
- AC50 [6]: 12.9 µM (active) and 14.6 µM (active)
- AC50 [7]: 9.32 µM (active) and 10.2 µM (active)
- AC50 [8]: 8.02 µM (active) and 11.1 µM (active)

SMILES: O=C(NCc1ncc(C(F)(F)F)cc1Cl)c1c(Cl)cccc1Cl
- outcome [1]: inactive
- outcome [2]: inactive
- outcome [3]: inactive
- outcome [5]: inactive
- outcome [6]: inactive
- outcome [7]: inactive
- outcome [8]: inactive
